For ten compounds, growth inhibition results are on record in PubChem BioAssay (NCI).

The nature of experiment [1]: NCI Yeast Anticancer Drug Screen. Data for the rad50 strain (AID 155).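 Further: 0% = growth of vehicle-only cultures of the same strain.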 To be noted: S. cerevisiae rad50 strain growth inhibition, stronger effect = higher value. In outline:
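Genetically altered yeast (DNA repair pathway); compound treatment; growth inhibition vs vehicle ctrl.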

A short description of experiment [2]: NCI Yeast Anticancer Drug Screen. Data for the mec2-1 strain (AID 157). Particulars: S. cerevisiae mec2-1 strain, stronger effect = higher value. In outline: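 Test agents were screened against the mec2-1 yeast strain, with defined DNA repair or cell cycle alteration. Growth was scored as inhibition against vehicle-only controls.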
The nature of experiment [3]: NCI Yeast Anticancer Drug Screen. Data for the sgs1 mgt1 strain (AID 161).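 Further: 0% = growth of cultures given vehicle only.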 To be noted: S. cerevisiae sgs1 mgt1 strain, stronger effect = higher value. In outline:
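Test agents were incubated with a DNA-repair-mutant yeast strain. Growth was then read and compared against vehicle-treated controls.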

A short description of experiment [4]: NCI Yeast Anticancer Drug Screen. Data for the cln2 rad14 strain (AID 165).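 Further: 0% = growth equal to vehicle treated cultures.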 Particulars: S. cerevisiae cln2 rad14 strain, stronger effect = higher value. In outline: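 Growth of compound-exposed yeast (cln2 rad14 genotype) measured and expressed as inhibition relative to vehicle.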
Experiment [5] is described as follows: NCI Yeast Anticancer Drug Screen. Data for the bub3 strain (AID 167). Particulars: S. cerevisiae bub3 mutant strain, stronger effect = higher value. The method in brief: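 Yeast carrying a defined mutation is treated with each compound, and growth is compared with that of vehicle-exposed cells to give inhibition.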
Experiment [6] can be described thus: NCI Yeast Anticancer Drug Screen. Data for the mlh1 rad18 strain (AID 175). To be noted: S. cerevisiae mlh1 rad18 strain growth inhibition, stronger effect = higher value. The method in brief:
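In this whole-cell yeast screen, a strain with altered DNA damage repair is challenged with compound, and its growth is measured against matched vehicle-treated controls.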

Setting [7] is: at 5.0 µM (retest, dose inferred, filed as 0.5).
[8] abbreviates: at 50.0 µM (retest, dose inferred, filed as 5.0).

Compounds without any hit were thinned out: in the full panel of roughly 79,000, 15% have a hit. A number with no mark means an inactive call. Activity calls are given as the source filed them. No stated cut-off is given here; in the data, active means growth inhibition above about 70%; inactive means the rest.

In the case of `CCOC(=O)C(=NNc1ccccc1)C(=O)OCC`, the growth inhibition is 2% in experiment [1] (setting [7]); 50% in experiment [1] (setting [8]); 42.4% in experiment [1] (at 50.0 µM); -3% in experiment [2] (setting [7]); 2% in experiment [2] (setting [8]); 33.2% in experiment [2] (at 50.0 µM). Besides, the growth inhibition was -4% in experiment [3] (setting [7]); 16% in experiment [3] (setting [8]); 42.5% in experiment [3] (at 50.0 µM); -1% in experiment [4] (setting [7]); 4% in experiment [4] (setting [8]); -14.6% in experiment [4] (at 50.0 µM). Also, the growth inhibition is -1% in experiment [5] (setting [7]); 27% in experiment [5] (setting [8]); 46.9% in experiment [5] (at 50.0 µM); 1% in experiment [6] (setting [7]); 25% in experiment [6] (setting [8]); 62.9% in experiment [6] (at 50.0 µM).
Take `CN(Cc1ccccc1)C(c1ccccc1)C(O)C(O)(c1ccccc1)c1ccccc1` (stereo not given): the growth inhibition in experiment [1] (setting [7]) is -10%; in experiment [1] (setting [8]) it was 40%; in experiment [1] (at 50.0 µM), 85.2% (active); in experiment [2] (setting [7]), 10%; in experiment [2] (setting [8]), 78% (active); in experiment [2] (at 50.0 µM), 58.2%. Moreover, the growth inhibition in experiment [3] (setting [7]) is -3%; in experiment [3] (setting [8]) it was 70% (active); in experiment [3] (at 50.0 µM) it was 87.3% (active); in experiment [4] (setting [7]), -26%; in experiment [4] (setting [8]), 16%; in experiment [4] (at 50.0 µM), 19.7%. Also, the growth inhibition in experiment [5] (setting [7]) was -9%; in experiment [5] (setting [8]), 58%; in experiment [5] (at 50.0 µM), 30.4%; in experiment [6] (setting [7]) it was 18%; in experiment [6] (setting [8]) it was 81% (active); in experiment [6] (at 50.0 µM), 72.5% (active).
With `CCOc1nc(N)nc(C)c1N=Nc1ccc(Cl)cc1`, the growth inhibition in experiment [1] (setting [7]) was 16%; in experiment [1] (setting [8]) it was 76% (active); in experiment [1] (at 50.0 µM) it was 95.5% (active); in experiment [2] (setting [7]), 4%; in experiment [2] (setting [8]), 58%; in experiment [2] (at 50.0 µM), 67.7%. Besides, the growth inhibition in experiment [3] (setting [7]) is 14%; in experiment [3] (setting [8]), 75% (active); in experiment [3] (at 50.0 µM), 91.9% (active); in experiment [4] (setting [7]), -5%; in experiment [4] (setting [8]) it was 35%; in experiment [4] (at 50.0 µM), 74.8% (active). In addition, the growth inhibition was -1% in experiment [5] (setting [7]); 19% in experiment [5] (setting [8]); 97.3% (active) in experiment [5] (at 50.0 µM); 25% in experiment [6] (setting [7]); 88% (active) in experiment [6] (setting [8]); 89.6% (active) in experiment [6] (at 50.0 µM).
`CC(=O)NNc1nc(C)c(C(=O)NNC(=O)C(=O)Nc2ccc(Cl)cc2Cl)s1`: the growth inhibition is 1% in experiment [1] (setting [7]); 82% (active) in experiment [1] (setting [8]); 54.6% in experiment [1] (at 50.0 µM); 1% in experiment [2] (setting [7]); 94% (active) in experiment [2] (setting [8]); 39.4% in experiment [2] (at 50.0 µM). Further, the growth inhibition in experiment [3] (setting [7]) was 5%; in experiment [3] (setting [8]), 87% (active); in experiment [3] (at 50.0 µM), 53.2%; in experiment [4] (setting [7]), -4%; in experiment [4] (setting [8]), 85% (active); in experiment [4] (at 50.0 µM) it was -38.2%. The growth inhibition was 5% in experiment [5] (setting [7]); 89% (active) in experiment [5] (setting [8]); 45.4% in experiment [5] (at 50.0 µM); -2% in experiment [6] (setting [7]); 89% (active) in experiment [6] (setting [8]); 73.9% (active) in experiment [6] (at 50.0 µM).
For `COc1ccc2c(c1)[n+]([O-])c(S(=O)(=O)c1ccc(C)cc1)c(N)[n+]2[O-]`, the growth inhibition in experiment [1] (setting [7]) is 4%; in experiment [1] (setting [8]), 80% (active); in experiment [1] (at 50.0 µM), 99.2% (active); in experiment [2] (setting [7]), 18%; in experiment [2] (setting [8]) it was 80% (active); in experiment [2] (at 50.0 µM), 98.8% (active). Besides, the growth inhibition was 35% in experiment [3] (setting [7]); 96% (active) in experiment [3] (setting [8]); 96% (active) in experiment [3] (at 50.0 µM); 16% in experiment [4] (setting [7]); 66% in experiment [4] (setting [8]); 99% (active) in experiment [4] (at 50.0 µM). Further, the growth inhibition in experiment [5] (setting [7]) was 50%; in experiment [5] (setting [8]), 96% (active); in experiment [5] (at 50.0 µM), 99% (active); in experiment [6] (setting [7]) it was 36%; in experiment [6] (setting [8]), 95% (active); in experiment [6] (at 50.0 µM) it was 99% (active).
Take `CC(c1ccccc1C(=O)O)c1cccc2ccccc12` (stereo not given): the growth inhibition in experiment [1] (setting [7]) is 4%; in experiment [1] (setting [8]) it was 89% (active); in experiment [1] (at 50.0 µM), 87.3% (active); in experiment [2] (setting [7]) it was -3%; in experiment [2] (setting [8]) it was 91% (active); in experiment [2] (at 50.0 µM), 92.3% (active). Moreover, the growth inhibition in experiment [3] (setting [7]) was 6%; in experiment [3] (setting [8]), 90% (active); in experiment [3] (at 50.0 µM) it was 83.3% (active); in experiment [4] (setting [7]) it was 6%; in experiment [4] (setting [8]), 98% (active); in experiment [4] (at 50.0 µM) it was 97.5% (active). Besides, the growth inhibition in experiment [5] (setting [7]) is -7%; in experiment [5] (setting [8]), 88% (active); in experiment [5] (at 50.0 µM), 91.5% (active); in experiment [6] (setting [7]), -12%; in experiment [6] (setting [8]) it was 92% (active); in experiment [6] (at 50.0 µM), 92.8% (active).
As to `CCS(=O)(=O)/C=C/c1ccncc1`, the growth inhibition in experiment [1] (setting [7]) was -3%; in experiment [1] (setting [8]), 11%; in experiment [1] (at 50.0 µM) it was 24.7%; in experiment [2] (setting [7]), 3%; in experiment [2] (setting [8]), -1%; in experiment [2] (at 50.0 µM) it was 27.9%. Besides, the growth inhibition in experiment [3] (setting [7]) is -2%; in experiment [3] (setting [8]), 12%; in experiment [3] (at 50.0 µM) it was 6.4%; in experiment [4] (setting [7]), 1%; in experiment [4] (setting [8]), 12%; in experiment [4] (at 50.0 µM) it was 5.85%. Also, the growth inhibition in experiment [5] (setting [7]) is -2%; in experiment [5] (setting [8]), 2%; in experiment [5] (at 50.0 µM) it was 7.9%; in experiment [6] (setting [7]) it was 11%; in experiment [6] (setting [8]), 11%; in experiment [6] (at 50.0 µM) it was 20.3%.
Take `CC1CN(CC2CCCCCCCCCCC2=O)CC(C)O1` (stereo not given): the growth inhibition was 59% in experiment [1] (setting [7]); 74% (active) in experiment [1] (setting [8]); 73.5% (active) in experiment [1] (at 50.0 µM); 25% in experiment [2] (setting [7]); 45% in experiment [2] (setting [8]); 65.5% in experiment [2] (at 50.0 µM). Also, the growth inhibition is 52% in experiment [3] (setting [7]); 53% in experiment [3] (setting [8]); 83.8% (active) in experiment [3] (at 50.0 µM); 62% in experiment [4] (setting [7]); 59% in experiment [4] (setting [8]); 60.4% in experiment [4] (at 50.0 µM). Also, the growth inhibition is 67% in experiment [5] (setting [7]); 79% (active) in experiment [5] (setting [8]); 75.8% (active) in experiment [5] (at 50.0 µM); 74% (active) in experiment [6] (setting [7]); 86% (active) in experiment [6] (setting [8]); 69.9% in experiment [6] (at 50.0 µM).
In the case of `O=C1COC(=O)/C1=C\C=C\c1ccccc1`, the growth inhibition was 5% in experiment [1] (setting [7]); 55% in experiment [1] (setting [8]); 95.6% (active) in experiment [1] (at 50.0 µM); 8% in experiment [2] (setting [7]); 84% (active) in experiment [2] (setting [8]); 91% (active) in experiment [2] (at 50.0 µM). Besides, the growth inhibition was 13% in experiment [3] (setting [7]); 78% (active) in experiment [3] (setting [8]); 99% (active) in experiment [3] (at 50.0 µM); 1% in experiment [4] (setting [7]); 94% (active) in experiment [4] (setting [8]); 95.4% (active) in experiment [4] (at 50.0 µM). The growth inhibition was -5% in experiment [5] (setting [7]); 43% in experiment [5] (setting [8]); 97.2% (active) in experiment [5] (at 50.0 µM); 2% in experiment [6] (setting [7]); 68% in experiment [6] (setting [8]); 99% (active) in experiment [6] (at 50.0 µM).
For `CCCC(=O)NCCNC(=O)CCC`, the growth inhibition in experiment [1] (setting [7]) is -154%; in experiment [1] (setting [8]), -159%; in experiment [1] (at 50.0 µM) it was 4.35%; in experiment [2] (setting [7]), -48%; in experiment [2] (setting [8]) it was -54%; in experiment [2] (at 50.0 µM), 7.75%. Besides, the growth inhibition in experiment [3] (setting [7]) was -61%; in experiment [3] (setting [8]), -62%; in experiment [3] (at 50.0 µM), 1.75%; in experiment [4] (setting [7]), -50%; in experiment [4] (setting [8]), -62%; in experiment [4] (at 50.0 µM), 45.8%. Also, the growth inhibition in experiment [5] (setting [7]) is -69%; in experiment [5] (setting [8]) it was -82%; in experiment [5] (at 50.0 µM), -3.15%; in experiment [6] (setting [7]), -139%; in experiment [6] (setting [8]) it was -117%; in experiment [6] (at 50.0 µM), 10.1%.
